For 13 compounds, outcome and Potency results are on record in PubChem BioAssay (Tox21).

Each structure is given as a SMILES string. A number with no mark means an inactive call. Records with an inconclusive call do not appear. Calls of active or inactive are those of the source. Unless noted, calls come from the whole dose curve; as a rule, active = well fitted curve in the direction sought with a large enough effect in the repeat runs; inconclusive = weak or mixed curves; inactive = no such curve, though single readings can be large; an effect the other way counts as inactive or inconclusive.

Test [1] can be described thus: qHTS RealTime-Glo MT Cell Viability Assay in HEK293 cells - 0 hour (AID 1224880). Note: top concentration of the series differs between compounds; nearly all actives have a fitted effect of over 45% in size. The procedure, abridged: (§1)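 Luminescence, which tracks viable cell number through reduction of the prosubstrate to a NanoLuc substrate, was read over continuous 37 C culture. Cells (600/well) were premixed with reagent and rested 5 h before 23 nL of compound in DMSO was pinned.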
A short description of test [2]: A CellTox Green Cytotoxicity Assay to monitor cytotoxicity in HEK293 cells - 32 hour (AID 1224881). Note: nearly all actives have a fitted effect of over 40% in size. A digest of the protocol:
(§2)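 Fluorescence from a DNA-binding dye excluded by viable cells was measured repeatedly in the same HEK293 wells (600 cells/well) during continuous compound exposure at 37 C. Each assay gives one read point: 0, 8, 16, 24, 32 or 40 h.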

Test [3] is described as follows: A CellTox Green Cytotoxicity Assay to monitor cytotoxicity in HepG2 cells - 0 hour (AID 1224882). Note: nearly all actives have a fitted effect of over 35% in size. A digest of the protocol:
(§3)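 Real-time cytotoxicity: fluorescence of a cell-impermeant cyanine dye binding DNA of dead HepG2 cells, measured repeatedly (0–40 h) during compound exposure at 37 C. Cells seeded 600/well with reagent, dosed after 5 h.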

Test [4] is described as follows: A CellTox Green Cytotoxicity Assay to monitor cytotoxicity in HepG2 cells - 32 hour (AID 1224883). Note: nearly all actives have a fitted effect of over 50% in size. A digest of the protocol: as §3
Test [5] is described as follows: A CellTox Green Cytotoxicity Assay to monitor cytotoxicity in HEK293 cells - 8 hour (AID 1224884). Note: nearly all actives have a fitted effect of over 35% in size. A digest of the protocol: as §2
Test [6] can be described thus: qHTS RealTime-Glo MT Cell Viability Assay in HepG2 cells - 16 hour (AID 1224885). Note: nearly all actives have a fitted effect of over 50% in size. A digest of the protocol:
(§4)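 HepG2 cells were seeded at 600 cells/well together with NanoLuc luciferase and a cell-permeant prosubstrate, preincubated 5 h at 37 C/5% CO2, then pin-dosed with compounds in DMSO. Nonlytic luminescence from viable cells was read at each time point.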
(In qHTS, concentration-response curves come from the screen itself.)

Test [7] is described as follows: qHTS RealTime-Glo MT Cell Viability Assay in HEK293 cells - 24 hour (AID 1224886). Note: top concentration of the series differs between compounds; nearly all actives have a fitted effect of over 50% in size. The procedure, abridged: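 HEK293 cells were seeded at 600 cells/well together with NanoLuc luciferase and cell-permeant prosubstrate, preincubated 5 h at 37 C/5% CO2, then given compound in DMSO by pintool. Luminescence from viable-cell prosubstrate reduction was read repeatedly over 40 h.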

A short description of test [8]: qHTS RealTime-Glo MT Cell Viability Assay in HEK293 cells - 8 hour (AID 1224887). Note: top concentration of the series differs between compounds; nearly all actives have a fitted effect of over 50% in size. The procedure, abridged: as §1
Test [9] is described as follows: A CellTox Green Cytotoxicity Assay to monitor cytotoxicity in HEK293 cells - 16 hour (AID 1224888). Note: nearly all actives have a fitted effect of over 35% in size. The procedure, abridged: as §2
Test [10] is described as follows: qHTS RealTime-Glo MT Cell Viability Assay in HepG2 cells - 0 hour (AID 1224889). Note: nearly all actives have a fitted effect of over 50% in size. The procedure, abridged:
as §4

Test [11] is described as follows: A CellTox Green Cytotoxicity Assay to monitor cytotoxicity in HepG2 cells - 8 hour (AID 1224890). Note: nearly all actives have a fitted effect of over 45% in size. The procedure, abridged: as §3
Test [12] is described as follows: qHTS assay to identify small molecule antagonists of the estrogen receptor alpha (ER-alpha) signaling pathway using the BG1 cell line in the presence of 0.1 nM 17-beta-estradiol - cell viability counter screen (AID 1259241). Note: nearly all actives have a fitted effect of over 40% in size. A digest of the protocol:
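Cells were plated and left 24 hr, compounds in DMSO were pinned in, 17beta-estradiol was added to 0.1 nM final, and after 22 hr CellTiter-Fluor reagent was added for 30 min before fluorescence was read.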

The nature of test [13]: qHTS assay to identify small molecule antagonists of the androgen receptor (AR) signaling pathway using the MDA cell line in the presence of 0.5 nM R1881 - cell viability counter screen (AID 1259242). Note: nearly all actives have a fitted effect of over 45% in size. A digest of the protocol: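 Live-cell protease activity was measured by CellTiter-Fluor fluorescence after 30 min. Before that, MDA-kb2 MMTV-luciferase cells had 16 hr at 37C without CO2, exposed to test compounds and 0.5 nM R1881 final.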

Test [14] can be described thus: qHTS assay to identify small molecule phospholipidosis (PLD) inducers (AID 1259344; active = well fitted curve in the direction sought with a large enough effect; an effect the other way counts as inactive or inconclusive). A digest of the protocol: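 After 4 h attachment on collagen I, HepG2 cells were dosed with compound alongside LipidTOX Red, kept 24 h at 37 C, fixed, and imaged for lamellar phospholipid pits.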
A short description of test [15]: qHTS assay to identify small molecule HDAC inhibitors (AID 1259364). Note: nearly all actives have a fitted effect of over 45% in size. Note: potency is the fitted concentration of half-maximal effect. A digest of the protocol:
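Luminescence read after 30 min room-temperature HDAC-Glo incubation measures cellular class I/II HDAC activity. Compounds were applied for 2 hr at 37 C to HCT-116 wild-type cells seeded the day before.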

The nature of test [16]: qHTS assay to identify small molecule HDAC inhibitors - cell viability counter screen (AID 1259365). The procedure, abridged:
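Counter screen in wild-type HCT-116 cells: compounds dissolved in DMSO are pin-transferred onto overnight-plated cells and left 2hr at 37C. ATP-based CellTiter-Glo luminescence then measures viable cells.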

The nature of test [17]: qHTS assay to identify small molecule agonists of the sonic hedgehog signaling (Shh) pathway - cell viability counter screen (AID 1259366). Note: nearly all actives have a fitted effect of over 50% in size. The procedure, abridged: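 Cells are plated at 2,000 per well and left 4hr at 37C, 5% CO2 before compound addition. After 23hr of treatment, CellTiter-Fluor reagent is added for 1hr at 37C and fluorescence is measured.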
Test [18] in a line: qHTS assay to identify small molecule antagonists of the sonic hedgehog signaling (Shh) pathway - cell viability counter screen (AID 1259367). Note: nearly all actives have a fitted effect of over 55% in size. A digest of the protocol: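 Conditioned medium drove Shh signaling in 3T3 Gli1-Luc cells exposed to compounds at 37C and 5% CO2. Viability was determined from CellTiter-Fluor fluorescence, with reagent incubated 1 hr after 23 hr of treatment.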

Test [19] concerns the target Estrogen receptor (Homo sapiens) (UniProt P03372). Briefly: qHTS assay to identify small molecule antagonists of the estrogen receptor alpha (ER-alpha) signaling pathway using the BG1 cell line in the presence of 0.1 nM 17-beta-estradiol (AID 1259244). Note: nearly all actives have a fitted effect of over 50% in size. The procedure, abridged:
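Luciferase luminescence (ONE-Glo, 30 min at room temperature) was read after 22 hr at 37C exposure to compounds plus 17beta-estradiol at 0.1 nM final. Cells were VM7Luc4E2 with endogenous ER-alpha and an ERE-driven luciferase, pre-cultured 5 days in hormone-depleted medium.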

Estrogen receptor (Homo sapiens), sequence (P03372 whole entry, looked up): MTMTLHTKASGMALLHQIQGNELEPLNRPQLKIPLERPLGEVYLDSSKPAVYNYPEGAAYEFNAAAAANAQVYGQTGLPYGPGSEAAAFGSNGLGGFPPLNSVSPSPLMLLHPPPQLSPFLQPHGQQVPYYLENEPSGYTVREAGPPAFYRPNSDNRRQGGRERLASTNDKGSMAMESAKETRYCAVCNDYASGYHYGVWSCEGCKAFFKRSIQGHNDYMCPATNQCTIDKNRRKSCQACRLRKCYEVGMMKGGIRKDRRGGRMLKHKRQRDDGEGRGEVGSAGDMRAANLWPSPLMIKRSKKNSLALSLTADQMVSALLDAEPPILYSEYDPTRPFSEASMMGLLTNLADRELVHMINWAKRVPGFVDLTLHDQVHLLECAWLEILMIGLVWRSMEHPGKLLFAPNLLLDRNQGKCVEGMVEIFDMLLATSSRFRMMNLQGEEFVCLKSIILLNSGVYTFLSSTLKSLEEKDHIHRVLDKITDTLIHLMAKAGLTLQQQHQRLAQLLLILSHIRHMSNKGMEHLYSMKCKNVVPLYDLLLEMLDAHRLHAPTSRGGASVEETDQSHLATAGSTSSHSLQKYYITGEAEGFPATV

On to `O=C(O)/C=C/c1ccc(Cn2ccnc2)cc1`, for which the result in [1], in test [6], in test [12], in test [13], in test [16] and in [18] was inactive. Further, the Potency result in test [2], in [3], in [4], in test [5], in [7] and in [8] was “inactive” throughout. The Potency entry in [9], in test [10], in test [11], in test [14], in test [15] and in test [17] was “inactive” each time.

Consider `CCCCCCCCCCC1CO1` (configuration not stated), for which the result in [1], in [6], in test [12], in [13], in test [16] and in [18] was inactive. The Potency entry in test [2], in [3], in test [4], in [5], in test [7] and in test [8] was “inactive” in each case. Besides, the Potency entry in test [9], in test [10], in test [11], in [15] and in test [17] was “inactive” in each case.

As for `COC(C(=O)O)c1ccccc1` (configuration not stated), the compound was called inactive in test [1], in test [6], in [12], in test [13], in [16] and in [18]. The Potency entry in [2], in test [3], in [4], in [5], in test [7] and in test [8] was “inactive” each time. Also, the Potency result in test [9], in [10], in test [11], in [15] and in test [17] was “inactive” in each case.

As to `OC[C@H]1O[C@@H]2O[C@H]3[C@H](O)[C@@H](O)[C@@H](O[C@H]4[C@H](O)[C@@H](O)[C@@H](O[C@H]5[C@H](O)[C@@H](O)[C@@H](O[C@H]6[C@H](O)[C@@H](O)[C@@H](O[C@H]7[C@H](O)[C@@H](O)[C@@H](O[C@H]8[C@H](O)[C@@H](O)[C@@H](O[C@H]9[C@H](O)[C@@H](O)[C@@H](O[C@H]1[C@H](O)[C@H]2O)O[C@@H]9CO)O[C@@H]8CO)O[C@@H]7CO)O[C@@H]6CO)O[C@@H]5CO)O[C@@H]4CO)O[C@@H]3CO`, the result in [1], in test [6], in test [12], in test [13], in [16] and in test [18] was inactive. Further, the Potency result in test [2], in [3], in test [4], in [5], in test [7] and in [8] was “inactive” in each case. In addition, the Potency result in test [9], in [10], in [11], in [15] and in test [17] was “inactive” throughout.

In the case of `N[C@@H](CS)C(=O)O`, the call in test [1], in [6], in [12], in test [13], in [16] and in test [18] was inactive. Moreover, the Potency entry in test [2], in test [3], in test [4], in test [5], in test [7] and in test [8] was “inactive” each time. For the same compound, the Potency entry in [9], in [10], in test [11], in test [15] and in [17] was “inactive” each time.

Turning to `Oc1ccc2c(c1)OC[C@@H](N1CCC(O)(c3ccc(F)cc3)CC1)[C@H]2O`, the compound was classed as inactive in test [1], in test [6], in [12], in [13], in test [19] and in test [16]. For the same compound, the result in [18] was inactive. Besides, the Potency result in test [2], in test [3], in [4], in test [5], in test [7] and in test [8] was “inactive” throughout. For the same compound, the Potency entry in test [9], in test [10], in [11] and in test [17] was “inactive” throughout. The Potency in test [15] is 2370 nM (active).

As for `C[C@H]1O[C@@H](n2cc(F)c(=O)[nH]c2=O)[C@H](O)[C@@H]1O`, the result in [1], in [6], in test [12], in [13], in test [16] and in test [18] was inactive. The Potency result in test [2], in test [3], in test [4], in test [5], in [7] and in test [8] was “inactive” each time. The Potency result in test [9], in test [10], in test [11], in test [14], in test [15] and in [17] was “inactive” each time.

Take `CCCc1ccccc1O`: the compound was called inactive in [1], in test [6], in test [12], in test [13] and in [16]. In addition, the Potency result in test [2], in [3], in test [4], in test [5], in test [7] and in test [8] was “inactive” each time. The Potency entry in [9], in test [10], in [11], in test [15] and in test [17] was “inactive” each time.

Take `CCCC(C)C(=O)O` (configuration not stated): the outcome in test [1], in [6], in test [12], in [13], in test [19] and in test [16] was inactive. Further, the outcome in [18] was inactive. Besides, the Potency result in test [2], in [3], in test [4], in test [5], in test [7] and in test [8] was “inactive” in each case. Further, the Potency entry in test [9], in test [10], in test [11], in test [15] and in [17] was “inactive” in each case.

For `COc1nc(C)nc(N)n1`, the result in test [1], in test [6], in [12], in test [13], in test [19] and in test [16] was inactive. In addition, in test [18], the call was inactive. The Potency entry in test [2], in [3], in test [4], in test [5], in test [7] and in test [8] was “inactive” in each case. In addition, the Potency result in test [9], in test [10], in [11], in [15] and in [17] was “inactive” each time.

With `C=CC(=O)N1CCOCC1`, the call in test [1], in test [6], in [12], in test [13], in [16] and in test [18] was inactive. For the same compound, the Potency entry in test [2], in [3], in [4], in test [5], in test [7] and in test [8] was “inactive” each time. The Potency result in test [9], in test [10], in test [11], in test [15] and in test [17] was “inactive” each time.

For `C=C[Si](OC)(OC)OC`, the compound was called inactive in [1], in test [6], in test [12], in test [13], in test [19] and in test [16]. For the same compound, the result in [18] was inactive. Besides, the Potency entry in [2], in test [3], in test [4], in test [5], in [7] and in test [8] was “inactive” each time. The Potency result in [9], in [10], in test [11], in test [15] and in test [17] was “inactive” each time.

On to `O=C(O)C1CCC1`, for which the compound was called inactive in test [1], in [6], in test [12], in [13], in [19] and in test [16]. Further, in test [18], the compound was called inactive. For the same compound, the Potency entry in [2], in [3], in test [4], in test [5], in test [7] and in test [8] was “inactive” throughout. The Potency entry in [9], in test [10], in [11], in test [15] and in test [17] was “inactive” throughout.
